Methyltransferases = Primary Screen for Target Class Profiling of Small Molecule Inhibitors of Methyltransferases; purified enzyme, MTase-Glo SAH luminescence; active compounds read low; calls only at 40 µM; 25,000 tested, 3.9% active; AID 1745853, 2022; call rule not given here
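Each enzyme was reacted with SAM and its substrate, with compounds tested once at 40 uM; SAH formed was read by MTase-Glo luminescence.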
Active calls of the source: *; i = inactive; + = active, no number; ! = not confirmed by another sample. This is one part of a sample in which hits are shown more often than they occur. On the % scale 0 is the no-effect control and ±100 the full control effect.

SMILES	Methyltransferases
CCc1ccc(C(=O)N2CC(c3nnc(C(C)C)o3)C3(CCOCC3)C2)cc1 (stereo not drawn)	i
CC(=O)c1c(O)cc(O[C@@H]2O[C@H](CO)[C@@H](O)[C@H](O)[C@H]2O)cc1O	i
CN(C)c1ccc(-c2nnc3n(Cc4ccccc4)c(=O)c4ccccc4n23)cc1	i
C[C@](Cc1ccc(O)c(O)c1)(NN)C(=O)O	+
O=S(=O)(NCCc1noc(-c2ccccc2)n1)c1ccc(Cl)cc1	i
O=C(c1ccc(Cl)c([N+](=O)[O-])c1)N1CCN(c2ccccc2F)CC1	i
Clc1ccc(-c2csc(NN=C3CCCC3)n2)cc1	+!
Cc1ccc(CCNC(=O)C2CCN(c3cc(C(F)(F)F)ncn3)CC2)cc1	i
O=C1NC(=O)/C(=C/c2ccc(-c3ccc(F)cc3O)o2)S1	+
CN(Cc1cccn1C)C(=O)Nc1ccc(Cl)cc1	i
O=C(NCc1cccc(Cl)c1)c1ccc2oc(-c3cccnc3)nc2c1	i
COc1ccc(NC(=O)CSc2nnc3n(CCC(C)C)c(=O)c4ccccc4n23)cc1OC	i
CCc1ccc(/C=C2/SC(=S)NC2=O)cc1	+
C=C(C)C(=O)OC1[C@@H]2C(=C)C(=O)O[C@@H]2C[C@@H](C)[C@@H]2C=CC(=O)[C@@]12C (stereo partly drawn)	i
CC1(CO)CC2C(O)C(=O)C3(CO)CC3(C)C2C1 (stereo not drawn)	i
C/C=C/c1ccc2c(c1)[C@@H](C)[C@H](c1ccc(O)cc1)O2	+
CCN1CCN(CCCNC(=O)c2cc3n(n2)CC(C)(C(=O)NC2CCCCC2)N(C)C3=O)CC1 (stereo not drawn)	i
Cc1ccc(S(=O)(=O)c2nnn3c2nc(NC(C)C)c2ccccc23)cc1	i
CC(C)CC1OC(=O)C2CCCN2C(=O)CCNC(=O)C(Cc2ccccc2)NC(=O)C(C(C)C)N(C)C(=O)C(C(C)C)N(C)C1=O (stereo not drawn)	i
CNC(=S)NS(=O)(=O)c1cc(CCNC(=O)c2cc(Cl)ccc2OC)ccc1OC	i
O=C(Nc1ccc(Oc2ccnc3[nH]ccc23)c(F)c1)c1cccn(-c2ccc(F)cc2)c1=O	i
CC(C)(C)c1nn2c(SCC(=O)Nc3ccccc3Cl)nnc2[nH]c1=O	i
CC(C)Oc1ccc(CN2C(=O)c3nc4ccccc4n3CC2(C)C(=O)NC2CCCCCC2)cc1 (stereo not drawn)	i
Cn1cnc2ccc(-c3ccncc3)nc2c1=O	i
O=C(NC[C@H]1OC[C@@H](N(Cc2cnc[nH]2)Cc2cnc[nH]2)[C@@H]1O)C1CCCC1	i
SMILES	Methyltransferases
CCOC(=O)N1CCC2(CC1)N=C(CCC(C)C)NC2=O	i
O=C1NC(Cc2c[nH]c3ccccc23)C(=O)NC1Cc1c[nH]c2ccccc12 (stereo not drawn)	i
Cc1ccc(CNC(=O)c2ccc3c(=O)[nH]c4c(C(=O)NCC5CCCO5)sc(=S)n4c3c2)cc1 (stereo not drawn)	i
COc1ccc2nc(C[C@@H]3C[C@@H](C(C)C)[C@H](CNC(=O)NC4CCCCC4)C=C3C)[nH]c2c1	i
CC(C)c1ccc(NC(=O)Cn2cnc3c2c(=O)n(C)c(=O)n3C)cc1	i
CC1(C)CCC2=C(O1)c1ccccc1C(=O)C2=O	+
NC(=O)c1cccc2[nH]c(-c3ccc([C@H]4CCCN4)cc3F)nc12	+
CN(C)CCN1CC2(CCCN(C(=O)CCCn3cnnn3)C2)CCC1=O (stereo not drawn)	i
Cc1ccc(CSc2nnc3n(CCC(C)C)c(=O)c4ccccc4n23)cc1	i
Cc1ccc(N2C(=O)c3cc4occc4n3CC2(C)C(=O)NC2CCCCCC2)c(C)c1 (stereo not drawn)	i
CCCSc1nc(N[C@@H]2C[C@H]2c2ccc(F)c(F)c2)c2nnn([C@@H]3C[C@H](OCCO)[C@@H](O)[C@H]3O)c2n1	+
CC(C)OCCCn1c(=O)c2ccccc2n2c(CCC(=O)NCc3ccc(Cl)cc3)nnc12	i
C=C(F)c1sc(CNCCCNc2cc(=O)c3ccccc3[nH]2)c(C)c1Br	+
Cc1cc2[nH]c(=O)[nH]c2cc1S(=O)(=O)N1CCN(c2cccc(C)c2C)CC1	i
COc1ccccc1C(=O)N1CC(Oc2ccc(-c3noc(-c4ccncc4)n3)cc2)C1	i
CCC1(c2ccccc2)C(=O)NCNC1=O	i
COCCn1ncc(N2CCC(C(=O)NCCCN3CCC(N4CCCCC4)CC3)C2)cc1=O (stereo not drawn)	i
Cc1cccc(-c2[nH]c(CNc3ccccc3F)nc2-c2ccc3ncnn3c2)n1	i
Cc1ccc(F)c(C(=O)N[C@H]2CCOC[C@H]2C2CCOCC2)c1Cl	i
O=C(CCc1nnc2n(Cc3ccc(F)cc3)c(=O)c3ccccc3n12)N1CCC(N2CCCCC2)CC1	+
CC1=CC(=O)CC(C)(C)[C@@]1(O)CC[C@@H](C)O[C@@H]1O[C@H](CO)[C@@H](O)[C@H](O)[C@H]1O	i
CN(C)C[C@H]1C[C@@H](CO)CN(C(=O)c2csc(Cc3ccccc3)n2)C1	i
CCOC(=O)C1(CCOc2ccccc2)CCN(Cc2ccc(O)c(Cl)c2)CC1	i
CCCn1c(=O)c2ccc(Cl)cc2n2c(=O)n(Cc3cc(C)ccc3C)nc12	i
CCOC(=O)c1cc2n(n1)CC(C)(C(=O)NCc1ccccc1OC)N(c1ccc(F)cc1)C2=O (stereo not drawn)	i
SMILES	Methyltransferases
COc1cccn(CC(=O)N2CCN(c3ccccc3C#N)CC2)c1=O	i
COc1ccnc(CCc2nc3ncccc3[nH]2)c1	i
COCCC1(NC(=O)C2CC2)CCN(S(=O)(=O)c2cc(OC)ccc2OC)CC1	i
Cn1c(CCC(=O)NC2CCOC2)nc2cc(S(=O)(=O)N3CCCC3)ccc21 (stereo not drawn)	i
OC[C@H]1O[C@@H](n2cnc3c(NC4CCCC4)ncnc32)[C@H](O)[C@@H]1O	i
CCCCN1C(=O)c2cc(C(=O)Nc3cc(Cl)ccc3OC)nn2CC1(C)C(=O)NC1CCCC1 (stereo not drawn)	i
CCCN1C(=O)c2c(C(=O)NCc3ccc(OC)c(OCC)c3)ncn2CC1(C)C(=O)NC1CCCC1 (stereo not drawn)	i
CC(C)OCCCn1c(=O)c2cc(Cl)ccc2n2c(SCc3ccc(F)cc3)nnc12	i
Cc1ccc(C(N)=O)cc1-c1cc(NCc2cccnc2)nc2[nH]ccc12	i
COc1ncccc1-c1n[nH]c2c1CC(=O)N(Cc1ccccc1)C2	i
CCCN1C(=O)c2c(C(=O)NCc3cccc(Cl)c3)ncn2CC1(C)C(=O)NCc1ccc(OC)cc1 (stereo not drawn)	i
CC1CC(C)CN(S(=O)(=O)c2ccc3c(c2)oc(=O)n3CC(=O)N2CCc3ccccc32)C1 (stereo not drawn)	i
CC1CCC2(C(=O)O)CCC3(C)C(=CCC4C5(C)CCC(O)C(C)(CO)C5CCC43C)C2C1(C)O (stereo not drawn)	i
O=S1(=O)CCN(Cc2cc(NCC3CCOCC3)c3[nH]c(-c4ccccc4)cc3c2)CC1	+
